# From article PMC11062922 (Nature Chemical Biology, 2023)
# Like-named read-outs stand apart in the source and are kept apart here.
# Tests used:
# Conditions in all cases: read-out: apparent Kd, n = 1
# PRKD1 = system: PRKD1
# PTK2B = system: PTK2B
# SIK3 = system: SIK3
# SLK = system: SLK
# [1] = compound concentrations:100 nM and 1000 nM (sheet 'Lestaurtinib' of Supplementary Table 1),run:Lestaurtinib_02584_R2,Plate:MR017
# [2] = compound concentrations:100 nM and 1000 nM (sheet 'Lestaurtinib' of Supplementary Table 1),run:Lestaurtinib_02584_R3,Plate:MR017
# [3] = compound concentrations:100 nM and 1000 nM (sheet 'Lestaurtinib' of Supplementary Table 1),run:Lestaurtinib_02601_R1,Plate:MR018
# [4] = compound concentrations:100 nM and 1000 nM (sheet 'Lestaurtinib' of Supplementary Table 1),run:Lestaurtinib_02724_R3,Plate:MR021
# [5] = compound concentrations:100 nM and 1000 nM (sheet 'Lestaurtinib' of Supplementary Table 1),run:Lestaurtinib_02748_R2,Plate:MR024
# [6] = compound concentrations:100 nM and 1000 nM (sheet 'Lestaurtinib' of Supplementary Table 1),run:Lestaurtinib_02896_R3,Plate:MR030
# [7] = compound concentrations:100 nM and 1000 nM (sheet 'Lestaurtinib' of Supplementary Table 1),run:Lestaurtinib_02339_R2,Plate:MR001
# [8] = compound concentrations:100 nM and 1000 nM (sheet 'Lestaurtinib' of Supplementary Table 1),run:Lestaurtinib_02422_R1,Plate:MR006
# [9] = compound concentrations:100 nM and 1000 nM (sheet 'Lestaurtinib' of Supplementary Table 1),run:Lestaurtinib_02443_R3,Plate:MR009
# [10] = compound concentrations:100 nM and 1000 nM (sheet 'Lestaurtinib' of Supplementary Table 1),run:Lestaurtinib_02473_R3,Plate:MR010
# [11] = compound concentrations:100 nM and 1000 nM (sheet 'Lestaurtinib' of Supplementary Table 1),run:Lestaurtinib_02496_R1,Plate:MR013
# [12] = compound concentrations:100 nM and 1000 nM (sheet 'Lestaurtinib' of Supplementary Table 1),run:Lestaurtinib_02496_R3,Plate:MR013
# [13] = compound concentrations:100 nM and 1000 nM (sheet 'Lestaurtinib' of Supplementary Table 1),run:Lestaurtinib_02748_R1,Plate:MR024
# [14] = compound concentrations:100 nM and 1000 nM (sheet 'Lestaurtinib' of Supplementary Table 1),run:Lestaurtinib_03172_R3,Plate:MR031
# [15] = compound concentrations:100 nM and 1000 nM (sheet 'Lestaurtinib' of Supplementary Table 1),run:Lestaurtinib_02367_R3,Plate:MR003
# [16] = compound concentrations:100 nM and 1000 nM (sheet 'Lestaurtinib' of Supplementary Table 1),run:Lestaurtinib_02381_R3,Plate:MR004
# [17] = compound concentrations:100 nM and 1000 nM (sheet 'Lestaurtinib' of Supplementary Table 1),run:Lestaurtinib_02422_R3,Plate:MR006
# [18] = compound concentrations:100 nM and 1000 nM (sheet 'Lestaurtinib' of Supplementary Table 1),run:Lestaurtinib_02438_R2,Plate:MR008
# [19] = compound concentrations:100 nM and 1000 nM (sheet 'Lestaurtinib' of Supplementary Table 1),run:Lestaurtinib_02482_R3,Plate:MR011
substance,measurement,setting,value
Lestaurtinib,potency estimated from few doses,PRKD1; [1],206 nM
same,potency estimated from few doses,PRKD1; [2],278 nM
same,potency estimated from few doses,PRKD1; [3],99.8 nM
same,potency estimated from few doses,"PRKD1; compound concentrations:100 nM and 1000 nM (sheet 'Lestaurtinib' of Supplementary Table 1),run:Lestaurtinib_02606_R1,Plate:MR019",131 nM
same,potency estimated from few doses,"PRKD1; compound concentrations:100 nM and 1000 nM (sheet 'Lestaurtinib' of Supplementary Table 1),run:Lestaurtinib_02606_R3,Plate:MR019",135 nM
same,potency estimated from few doses,PRKD1; [4],41.4 nM
same,potency estimated from few doses,"PRKD1; compound concentrations:100 nM and 1000 nM (sheet 'Lestaurtinib' of Supplementary Table 1),run:Lestaurtinib_02741_R1,Plate:MR023",13.3 nM
same,potency estimated from few doses,"PRKD1; compound concentrations:100 nM and 1000 nM (sheet 'Lestaurtinib' of Supplementary Table 1),run:Lestaurtinib_02741_R3,Plate:MR023",17.5 nM
same,potency estimated from few doses,PRKD1; [5],208 nM
same,potency estimated from few doses,"PRKD1; compound concentrations:100 nM and 1000 nM (sheet 'Lestaurtinib' of Supplementary Table 1),run:Lestaurtinib_02748_R3,Plate:MR024",254 nM
same,potency estimated from few doses,"PRKD1; compound concentrations:100 nM and 1000 nM (sheet 'Lestaurtinib' of Supplementary Table 1),run:Lestaurtinib_02795_R3,Plate:MR022",193 nM
same,potency estimated from few doses,PRKD1; [6],141 nM
same,potency estimated from few doses,PTK2B; [7],971 nM
same,potency estimated from few doses,PTK2B; [8],859 nM
same,potency estimated from few doses,"PTK2B; compound concentrations:100 nM and 1000 nM (sheet 'Lestaurtinib' of Supplementary Table 1),run:Lestaurtinib_02437_R3,Plate:MR007",800 nM
same,potency estimated from few doses,PTK2B; [9],928 nM
same,potency estimated from few doses,PTK2B; [10],58.4 nM
same,potency estimated from few doses,"PTK2B; compound concentrations:100 nM and 1000 nM (sheet 'Lestaurtinib' of Supplementary Table 1),run:Lestaurtinib_02487_R1,Plate:MR012",209 nM
same,potency estimated from few doses,PTK2B; [11],974 nM
same,potency estimated from few doses,"PTK2B; compound concentrations:100 nM and 1000 nM (sheet 'Lestaurtinib' of Supplementary Table 1),run:Lestaurtinib_02496_R2,Plate:MR013",703 nM
same,potency estimated from few doses,PTK2B; [12],966 nM
same,potency estimated from few doses,"PTK2B; compound concentrations:100 nM and 1000 nM (sheet 'Lestaurtinib' of Supplementary Table 1),run:Lestaurtinib_02572_R1,Plate:MR015",615 nM
same,potency estimated from few doses,"PTK2B; compound concentrations:100 nM and 1000 nM (sheet 'Lestaurtinib' of Supplementary Table 1),run:Lestaurtinib_02572_R2,Plate:MR015",666 nM
same,potency estimated from few doses,PTK2B; [13],954 nM
same,potency estimated from few doses,PTK2B; [14],1240 nM
same,potency estimated from few doses,"SIK3; compound concentrations:100 nM and 1000 nM (sheet 'Lestaurtinib' of Supplementary Table 1),run:Lestaurtinib_02339_R3,Plate:MR001",1990 nM
same,potency estimated from few doses,SIK3; [15],2180 nM
same,potency estimated from few doses,"SIK3; compound concentrations:100 nM and 1000 nM (sheet 'Lestaurtinib' of Supplementary Table 1),run:Lestaurtinib_02381_R2,Plate:MR004",2120 nM
same,potency estimated from few doses,SIK3; [16],1930 nM
same,potency estimated from few doses,"SIK3; compound concentrations:100 nM and 1000 nM (sheet 'Lestaurtinib' of Supplementary Table 1),run:Lestaurtinib_02407_R3,Plate:MR005",1890 nM
same,potency estimated from few doses,"SIK3; compound concentrations:100 nM and 1000 nM (sheet 'Lestaurtinib' of Supplementary Table 1),run:Lestaurtinib_02422_R2,Plate:MR006",1760 nM
same,potency estimated from few doses,SIK3; [17],1570 nM
same,potency estimated from few doses,"SIK3; compound concentrations:100 nM and 1000 nM (sheet 'Lestaurtinib' of Supplementary Table 1),run:Lestaurtinib_02437_R2,Plate:MR007",1400 nM
same,potency estimated from few doses,"SIK3; compound concentrations:100 nM and 1000 nM (sheet 'Lestaurtinib' of Supplementary Table 1),run:Lestaurtinib_02438_R1,Plate:MR008",1800 nM
same,potency estimated from few doses,SIK3; [18],1720 nM
same,potency estimated from few doses,"SIK3; compound concentrations:100 nM and 1000 nM (sheet 'Lestaurtinib' of Supplementary Table 1),run:Lestaurtinib_02438_R3,Plate:MR008",1330 nM
same,potency estimated from few doses,"SIK3; compound concentrations:100 nM and 1000 nM (sheet 'Lestaurtinib' of Supplementary Table 1),run:Lestaurtinib_02443_R1,Plate:MR009",1970 nM
same,potency estimated from few doses,"SIK3; compound concentrations:100 nM and 1000 nM (sheet 'Lestaurtinib' of Supplementary Table 1),run:Lestaurtinib_02443_R2,Plate:MR009",1960 nM
same,potency estimated from few doses,SIK3; [9],964 nM
same,potency estimated from few doses,SIK3; [10],1240 nM
same,potency estimated from few doses,SIK3; [19],1570 nM
same,potency estimated from few doses,"SIK3; compound concentrations:100 nM and 1000 nM (sheet 'Lestaurtinib' of Supplementary Table 1),run:Lestaurtinib_02487_R2,Plate:MR012",1700 nM
same,potency estimated from few doses,SIK3; [11],956 nM
same,potency estimated from few doses,SIK3; [12],1300 nM
same,potency estimated from few doses,"SIK3; compound concentrations:100 nM and 1000 nM (sheet 'Lestaurtinib' of Supplementary Table 1),run:Lestaurtinib_02566_R1,Plate:MR014",1420 nM
same,potency estimated from few doses,"SIK3; compound concentrations:100 nM and 1000 nM (sheet 'Lestaurtinib' of Supplementary Table 1),run:Lestaurtinib_02566_R3,Plate:MR014",1460 nM
same,potency estimated from few doses,"SIK3; compound concentrations:100 nM and 1000 nM (sheet 'Lestaurtinib' of Supplementary Table 1),run:Lestaurtinib_02577_R1,Plate:MR016",1590 nM
same,potency estimated from few doses,"SIK3; compound concentrations:100 nM and 1000 nM (sheet 'Lestaurtinib' of Supplementary Table 1),run:Lestaurtinib_02577_R2,Plate:MR016",1630 nM
same,potency estimated from few doses,"SIK3; compound concentrations:100 nM and 1000 nM (sheet 'Lestaurtinib' of Supplementary Table 1),run:Lestaurtinib_02577_R3,Plate:MR016",1960 nM
same,potency estimated from few doses,SIK3; [1],1420 nM
same,potency estimated from few doses,SIK3; [2],1300 nM
same,potency estimated from few doses,SIK3; [3],1820 nM
same,potency estimated from few doses,"SIK3; compound concentrations:100 nM and 1000 nM (sheet 'Lestaurtinib' of Supplementary Table 1),run:Lestaurtinib_02601_R2,Plate:MR018",1650 nM
same,potency estimated from few doses,"SIK3; compound concentrations:100 nM and 1000 nM (sheet 'Lestaurtinib' of Supplementary Table 1),run:Lestaurtinib_02606_R2,Plate:MR019",1760 nM
same,potency estimated from few doses,"SIK3; compound concentrations:100 nM and 1000 nM (sheet 'Lestaurtinib' of Supplementary Table 1),run:Lestaurtinib_02624_R1,Plate:MR020",1910 nM
same,potency estimated from few doses,"SIK3; compound concentrations:100 nM and 1000 nM (sheet 'Lestaurtinib' of Supplementary Table 1),run:Lestaurtinib_02724_R1,Plate:MR021",1300 nM
same,potency estimated from few doses,"SIK3; compound concentrations:100 nM and 1000 nM (sheet 'Lestaurtinib' of Supplementary Table 1),run:Lestaurtinib_02724_R2,Plate:MR021",1320 nM
same,potency estimated from few doses,SIK3; [4],1350 nM
same,potency estimated from few doses,"SIK3; compound concentrations:100 nM and 1000 nM (sheet 'Lestaurtinib' of Supplementary Table 1),run:Lestaurtinib_02741_R2,Plate:MR023",1300 nM
same,potency estimated from few doses,SIK3; [13],1410 nM
same,potency estimated from few doses,SIK3; [5],1490 nM
same,potency estimated from few doses,"SIK3; compound concentrations:100 nM and 1000 nM (sheet 'Lestaurtinib' of Supplementary Table 1),run:Lestaurtinib_02752_R1,Plate:MR025",1430 nM
same,potency estimated from few doses,"SIK3; compound concentrations:100 nM and 1000 nM (sheet 'Lestaurtinib' of Supplementary Table 1),run:Lestaurtinib_02752_R2,Plate:MR025",1720 nM
same,potency estimated from few doses,"SIK3; compound concentrations:100 nM and 1000 nM (sheet 'Lestaurtinib' of Supplementary Table 1),run:Lestaurtinib_02765_R2,Plate:MR026",1360 nM
same,potency estimated from few doses,"SIK3; compound concentrations:100 nM and 1000 nM (sheet 'Lestaurtinib' of Supplementary Table 1),run:Lestaurtinib_02766_R1,Plate:MR027",1130 nM
same,potency estimated from few doses,"SIK3; compound concentrations:100 nM and 1000 nM (sheet 'Lestaurtinib' of Supplementary Table 1),run:Lestaurtinib_02768_R3,Plate:MR028",1510 nM
same,potency estimated from few doses,"SIK3; compound concentrations:100 nM and 1000 nM (sheet 'Lestaurtinib' of Supplementary Table 1),run:Lestaurtinib_02795_R1,Plate:MR022",2150 nM
same,potency estimated from few doses,"SIK3; compound concentrations:100 nM and 1000 nM (sheet 'Lestaurtinib' of Supplementary Table 1),run:Lestaurtinib_02802_R1,Plate:MR029",1990 nM
same,potency estimated from few doses,"SIK3; compound concentrations:100 nM and 1000 nM (sheet 'Lestaurtinib' of Supplementary Table 1),run:Lestaurtinib_02802_R3,Plate:MR029",1720 nM
same,potency estimated from few doses,SIK3; [6],1210 nM
same,potency estimated from few doses,"SIK3; compound concentrations:100 nM and 1000 nM (sheet 'Lestaurtinib' of Supplementary Table 1),run:Lestaurtinib_03172_R1,Plate:MR031",1420 nM
same,potency estimated from few doses,"SIK3; compound concentrations:100 nM and 1000 nM (sheet 'Lestaurtinib' of Supplementary Table 1),run:Lestaurtinib_03172_R2,Plate:MR031",1540 nM
same,potency estimated from few doses,SIK3; [14],1130 nM
same,potency estimated from few doses,"SIK3; compound concentrations:100 nM and 1000 nM (sheet 'Lestaurtinib' of Supplementary Table 1),run:Lestaurtinib_03252_R1,Plate:MR032",1350 nM
same,potency estimated from few doses,"SIK3; compound concentrations:100 nM and 1000 nM (sheet 'Lestaurtinib' of Supplementary Table 1),run:Lestaurtinib_03252_R2,Plate:MR032",1130 nM
same,potency estimated from few doses,"SIK3; compound concentrations:100 nM and 1000 nM (sheet 'Lestaurtinib' of Supplementary Table 1),run:Lestaurtinib_03260_R2,Plate:MR033",1420 nM
same,potency estimated from few doses,SLK; [7],859 nM
same,potency estimated from few doses,"SLK; compound concentrations:100 nM and 1000 nM (sheet 'Lestaurtinib' of Supplementary Table 1),run:Lestaurtinib_02364_R2,Plate:MR002",1540 nM
same,potency estimated from few doses,"SLK; compound concentrations:100 nM and 1000 nM (sheet 'Lestaurtinib' of Supplementary Table 1),run:Lestaurtinib_02364_R3,Plate:MR002",1370 nM
same,potency estimated from few doses,"SLK; compound concentrations:100 nM and 1000 nM (sheet 'Lestaurtinib' of Supplementary Table 1),run:Lestaurtinib_02367_R1,Plate:MR003",1350 nM
same,potency estimated from few doses,"SLK; compound concentrations:100 nM and 1000 nM (sheet 'Lestaurtinib' of Supplementary Table 1),run:Lestaurtinib_02367_R2,Plate:MR003",1300 nM
same,potency estimated from few doses,SLK; [15],1530 nM
same,potency estimated from few doses,SLK; [16],1210 nM
same,potency estimated from few doses,"SLK; compound concentrations:100 nM and 1000 nM (sheet 'Lestaurtinib' of Supplementary Table 1),run:Lestaurtinib_02407_R2,Plate:MR005",1670 nM
same,potency estimated from few doses,SLK; [8],1150 nM
same,potency estimated from few doses,SLK; [17],1360 nM
same,potency estimated from few doses,SLK; [18],1420 nM
same,potency estimated from few doses,SLK; [9],992 nM
same,potency estimated from few doses,SLK; [19],1420 nM
